High-throughput results (PubChem)
CHX counter: counter-screen hit for Shiga toxin inhibitors, cycloheximide | cell reporter, cycloheximide protein synthesis inhibition counterscreen | max response, % | 12% of 300,000 active; in the data active = max response mostly above about 13%, no sharp cut-off; inactive = mostly below about 14%; also: read at 38.3 µM for the half of the compounds with a filed dose
Pf growth 96h: P. falciparum growth inhibition at 96 hours; Potency, µM (highest dose often 28.7 µM), hits mostly inhibitors; P. falciparum luciferase reporter growth, 96 h; 6.9% of 320,000 active
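96 h incubation, 37 C, 5% CO2, of luciferase-reporter P. falciparum-infected RBCs (2% hematocrit, 0.05% parasitemia final) with test compounds; endpoint luminescence.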
Pf growth 48h: P. falciparum growth inhibition at 48 hours (one generation) | 5.9% of 310,000 active | Potency, µM (series often up to 28.7 µM), usual class: inhibitors | P. falciparum luciferase growth in erythrocytes, 48 h
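Growth was read as firefly luciferase luminescence after a 48 h, 37 C, 5% CO2 exposure of compounds to reporter-bearing P. falciparum cultures (0.1% parasitemia, 2% hematocrit final) in Albumax-supplemented RPMI 1640.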
AMA1-RON2 inh: AMA1-RON2 (P. falciparum) interaction inhibition | AlphaScreen AMA1-biotinylated RON2 peptide binding | Potency, µM (highest dose often 58.2 µM), most hits filed as inhibitors | 0.2% of 360,000 active | AID 720542; also: nearly all actives have a fitted effect of over 45% in size
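AMA1 (3D7) with his tag at 25 nM final met compounds first, then biotinylated RON2 peptide at 25 nM; detection used donor plus acceptor beads, 10 µg/mL apiece, read by AlphaScreen after 30 min at room temperature.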
HCV inh: HCV inhibition | 3.4% of 340,000 active | AID 651820 | Potency, µM (top dose mostly 41.8 µM), actives largely listed as inhibitors | Huh7.5.1 HCVcc-Cre infection, luciferase reporter, 44 h
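Cells (1,000/well) were plated 4 h before compound, then infected with HCVcc-Cre virus (~0.5 moi). After 44 h further culture, infection was read as luciferase luminescence following a 15 min substrate incubation at room temperature.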
Shiga toxin inh: Shiga toxin inhibition | 9.2% of 290,000 active | inhibition, % at 38.7 µM | AID 2315 | Vero cells, Shiga toxin protein synthesis inhibition reporter; in the data active = inhibition mostly above about 28%, no sharp cut-off; inactive = mostly below about 43%
Hits are given with their value; - = inactive; ? = inconclusive; . = not tested or not shown; [ ] = another dose, or the depositor's remark. This is a sample that favours compounds with a hit; in the whole collection about 21% have one here. Unless noted, calls follow the shape of the dose curve; as a rule, active = well fitted curve in the direction sought with a large enough effect; inconclusive = small, poorly fitted or top-dose-only effect, or another doubt; inactive = no such curve, though single readings can be large; an effect the other way counts as inactive or inconclusive.

SMILES	CHX counter	Pf growth 96h	Pf growth 48h	AMA1-RON2 inh	HCV inh	Shiga toxin inh
Cc1ccc(/C=C/C(=O)Nc2nccs2)o1	55	-	-	-	-	108
O=C(Nc1ccccc1)N1CCC2(CC1)OCCO2	-	?	-	-	-	-
O=C(Cn1c(=O)oc2ccccc21)c1ccccc1	-	-	-	-	-	-
CC1(c2nnnn2-c2ccc3c(c2)OCCO3)CCC(=O)N1C1CCN(Cc2ccccc2)CC1 (stereo unspecified)	.	.	.	-	.	.
Cn1cnnc1SCC(=O)c1c[nH]c2ccccc12	-	.	-	-	-	-
Cc1ccc(Cn2ccc(NC(=O)c3cc(-c4ccccc4)on3)n2)cc1	-	-	9.3µM	-	-	-
CS(=O)(=O)c1ccc2sc(NC(=O)c3cc4ccccc4o3)nc2c1	-	-	-	-	-	-
O=C(Nc1ccncc1)Nc1ccc(Cl)cc1	32.8	-	5.22µM	-	-	-
COc1ccc(CNC(=O)CN(Cc2ccc(F)cc2)C(=O)c2csnn2)cc1	-	-	-	-	-	-
CC1CN(C(=O)Nc2ccc3snnc3c2)c2ccccc21 (stereo unspecified)	27	-	-	-	?	36
CCC(c1nnnn1-c1c(C)cccc1C)N1CCN(CCN2CCOCC2)CC1 (stereo unspecified)	.	.	.	-	.	.
COc1ccc(OC)c(CN2C(=O)c3ccccc3C2c2nnnn2C2CCCC2)c1 (stereo unspecified)	.	.	.	-	.	.
COc1ccc(CN(C)C(=O)c2cccc(NC(=O)CC3SC(N4CCCCC4)=NC3=O)c2)c(OC)c1 (stereo unspecified)	.	.	.	-	8.9µM	.
COc1ccc(NC(=O)c2ccccc2NC(=O)c2ccco2)c(OC)c1	-	-	-	-	-	-
COc1ccc(OC)c(C(=O)C(=O)c2cc(OC)ccc2OC)c1	.	.	.	-	?	.
O=C(Cc1ccccc1)NCC(=O)Nc1cccc(Cl)c1	-	-	-	-	-	-
COc1ccc(C(=O)N/C(=C\c2ccc(SC)cc2)C(=O)NCCCn2ccnc2)cc1OC	.	.	.	-	-	.
NC1=NC(=O)/C(=C/c2cn(Cc3ccccc3)c3ccccc23)S1	24	?	2.1µM	-	?	62
Cc1[nH]c2ccccc2c1C(=O)COC(=O)c1ccc2c(=O)n3c(nc2c1)CCC3	-	-	?	-	-	-
Cc1cc(C(=O)OCC(N)=O)c(C)n1-c1ccccc1	33	2.1µM	?	-	-	41
COc1ccc(-c2cc(OC(=O)c3ccc(F)cc3)c3c(C)oc(C)c3c(=O)c2)cc1	-	10.4µM	?	.	.	-
COc1ccc(C(C)(O)c2nc(-c3cccc(F)c3)cs2)cc1 (stereo unspecified)	.	.	.	-	.	.
CC(C)Cn1c(=S)[nH]c2cc(Cl)ccc21	-	?	-	-	-	-
CCN(CC)Cc1cc(O)c(CN(CC)CC)cc1O	-	-	-	7.94µM	-	-
COc1ccc(C(=O)N/N=C/c2cc3ccccc3[nH]c2=S)cc1	-	13µM	.	-	-	-
SMILES	CHX counter	Pf growth 96h	Pf growth 48h	AMA1-RON2 inh	HCV inh	Shiga toxin inh
Nc1ccc(S(=O)(=O)NNC(=O)C(=O)NNc2ccccn2)cc1	-	-	-	-	-	-
NNC(=O)C1CC1c1ccccc1 (stereo unspecified)	-	9.3µM	-	-	-	-
CC(C)[C@H](NC(=O)N1CC(=O)Nc2ccccc21)C(=O)N1CCC[C@H]1C(=O)O	-	-	-	-	-	-
CCCCCCCCN1C(=O)[C@H](CC(=O)NCc2cccs2)C[C@@]2(C(=O)OC)CC(C)(C)CC=C12	.	.	.	-	.	.
CCOC(=O)c1csc(NC(=O)c2cc3ccccc3o2)n1	55.2	-	-	-	-	74.8
O=C(Nc1ccccc1)c1cccc(-c2nnc(-c3ccccc3)o2)c1	17	-	-	-	-	-
Cc1ccc(NC(=S)NC(=O)c2cncc(Br)c2)cc1Cl	.	.	.	-	-	.
COc1cccc(-n2nnc3c(=O)n(CC(=O)NC4CCCC4)cnc32)c1	-	0.33µM	-	-	-	-
CS/C(N)=N/N=C/c1ccc2c(c1)OCO2	25.1	-	-	-	-	71.0
O=C(Nc1ccc(CN2CCOCC2)cc1)c1ccc(Br)o1	43	-	-	-	-	69
CCNC(=O)C1CCCN(C(=O)c2ccc(C(F)(F)F)cc2)CC1 (stereo unspecified)	.	.	.	-	.	.
CC(C)N1CCN(C(=O)c2ccc([N+](=O)[O-])cc2)CC1	.	.	.	-	-	.
Cc1ccc(C)c(S(=O)(=O)N2CCN(C(=O)CCC(=O)c3cc(C)sc3C)CC2)c1	.	?	?	-	?	.
CC(=O)Nc1ccc(S(=O)(=O)N2CCc3cc4c(cc3C2)OCCCO4)cc1	-	-	-	-	?	-
O=C(CC(=O)Nc1nc(C23CC4CC(CC(C4)C2)C3)cs1)NCCO	-	9.28µM	13.1µM	-	-	-
COc1ccc(CNC(=O)Nc2ccc(C)c(C)c2)cc1	33	-	-	-	-	-
COc1cccc(-c2sc3ccc(OC)cc3c2-c2cc(F)cc(OC)c2)c1	.	2.94µM	?	-	-	.
COc1ccc(CN(C)C[C@@H]2OCc3cnnn3CCCC(=O)N([C@@H](C)CO)C[C@H]2C)cc1	.	.	.	-	.	.
CCOc1ccc(NC(=O)c2ccc3snnc3c2)cc1	-	-	-	-	-	43
CC1(C(=O)NS(=O)(=O)C2CC2)CCCN(C(=O)c2ccco2)C1 (stereo unspecified)	.	.	.	-	.	.
COc1ccc(CN(C)C[C@H]2OCCCC[C@@H](C)Oc3ccc(NS(C)(=O)=O)cc3C(=O)N([C@H](C)CO)C[C@@H]2C)cc1	.	.	.	-	.	.
O=C(/C=C/[C@H]1O[C@@H](n2ccc(=O)[nH]c2=O)[C@H](O)[C@@H]1O)NCc1cccnc1	.	.	.	-	.	.
COc1ccc(-c2sc3cc4c(cc3c2C#Cc2cncn2C)OCO4)cc1	.	.	.	-	5µM	.
C=CCn1c(SCc2cc(C(C)=O)ccc2OCC)nc2ccccc2c1=O	-	5.9µM	?	-	?	-
CCOC(=O)C1(Cc2cccc(Cl)c2)CCCN(C(=O)c2cc(C)n(C)n2)C1 (stereo unspecified)	-	?	-	-	-	-
O=C(Nc1ccccn1)C(=O)Nc1ccccn1	30	-	-	-	-	39
O=C(N/N=C/c1ccc2c(c1)OCO2)c1ccc(NC(=O)c2ccccc2Cl)cc1	-	-	?	-	?	-
